This passage reports Potency and outcome results from PubChem BioAssay (Tox21).

A short description of test [1]: qHTS assay to identify small molecule antagonists of the estrogen related receptor (ERR) signaling pathway from Tox21 library - cell viability counter screen (AID 1224834). Further: nearly all actives have a fitted effect of over 30% in size. Further: potency means the concentration at half of the fitted maximal effect. An outline of the steps: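 ERR reporter cells were plated 6 h before compound addition, then exposed to test compounds in DMSO for 17.5 h at 37 C. Viability was read as CellTiter-Fluor fluorescence after a 30-minute incubation at 37 C.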
In general terms: Quantitative high-throughput screening tests each substance at several concentrations.

The target in test [2] is Luciferin 4-monooxygenase (Photinus pyralis) (UniProt P08659). As to the kind of experiment: qHTS assay to identify small molecule inhibitors of firefly luciferase (AID 1224835). Further: nearly all actives have a fitted effect of over 25% in size. Further: potency means the concentration at half of the fitted maximal effect. The gist of the method:
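Quantitative HTS format; KM concentrations of both substrates. Purified P. pyralis FLuc activity quantified from luminescence images.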

Test [3] is described as follows: qHTS assay to identify small molecule agonists of the constitutive androstane receptor (CAR) signaling pathway - cell viability counter screen (AID 1224836). Further: nearly all actives have a fitted effect of over 45% in size. Further: potency means the concentration at half of the fitted maximal effect. The gist of the method: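 Using CellTiter-Fluor, viability of HepG2 cells harbouring hCAR and CYP2B6-2.2kb was measured following 23 h incubation with a 15-concentration compound series plus PK11195 (0.75 uM final).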

A short description of test [4]: qHTS assay to identify small molecule antagonists of the constitutive androstane receptor (CAR) signaling pathway - cell viability counter screen (AID 1224837). Further: series mostly up to about 92 µM; nearly all actives have a fitted effect of over 45% in size. The gist of the method: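 HepG2 cells stably expressing hCAR and a CYP2B6-2.2kb reporter were plated and pre-incubated 4 hr at 37 C/5% CO2, then given compounds at 15 concentrations plus 50 nM CITCO (final). After 23 hr, viability was read by CellTiter-Fluor fluorescence.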

Test [5] has as its target Nuclear receptor subfamily 1 group I member 3 (Homo sapiens) (UniProt Q14994). As to the kind of experiment: qHTS assay to identify small molecule antagonists of the constitutive androstane receptor (CAR) signaling pathway (AID 1224838). Further: nearly all actives have a fitted effect of over 40% in size. An outline of the steps:
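HepG2 cells stably co-transfected with hCAR and a CYP2B6-2.2kb luciferase reporter were seeded 4 h before compound addition at 15 concentrations. Cells were stimulated with 50 nM CITCO (final) for 24 h at 37 C; luciferase luminescence was then read.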

Test [6] has the same target. As to the kind of experiment: qHTS assay to identify small molecule agonists of the constitutive androstane receptor (CAR) signaling pathway (AID 1224839). Further: nearly all actives have a fitted effect of over 15% in size. Further: potency means the concentration at half of the fitted maximal effect. An outline of the steps: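 Double-stable HepG2 cells (hCAR, CYP2B6-2.2kb) seeded 4 h before compound addition. Exposure 24 h with 0.75 uM PK11195 final. Luciferase detected by ONE-Glo.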
A short description of test [7]: qHTS assay to identify small molecule antagonists of the estrogen related receptor signaling pathway with the pleiotropic PPARgamma coactivator (PGC) from Tox21 10K library - cell viability counter screen (AID 1224840; active means well fitted cell-killing curve with a large enough effect in the repeat runs, not every such curve was filed as active; further: nearly all actives have a fitted effect of over 40% in size; further: potency means the concentration at half of the fitted maximal effect). The gist of the method:
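PGC/ERR cells were seeded at 2,000 cells/well and left 6 hours at 37 C/5% CO2 before pin-tool addition of compounds in DMSO. After 17.5 hours at 37 C, CellTiter-Fluor was added and fluorescence read 30 minutes later.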

The nature of test [8]: qHTS assay to identify small molecule antagonists of the estrogen related receptor signaling pathway with the pleiotropic PPARgamma coactivator (PGC) from Tox21 10K library (AID 1224841; call rule not given here; further: actives are mostly falling curves and most rising ones were filed inactive; nearly all actives have a fitted effect of over 50% in size; further: potency means the concentration at half of the fitted maximal effect). An outline of the steps:
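PGC/ERR reporter cells were seeded at 2,000 cells/well and held 6 hours at 37 C/5% CO2 before pin-tool addition of compounds in DMSO. After 18 hours at 37 C, One-Glo was added and luminescence read after 30 minutes at room temperature.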

Test [9] can be described thus: qHTS assay to identify small molecule agonists of the estrogen related receptor signaling pathway with the pleiotropic PPARgamma coactivator (PGC) from Tox21 10K library (AID 1224842). Further: nearly all actives have a fitted effect of over 15% in size. An outline of the steps: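 PGC/ERR reporter cells (NTP line) were seeded 2,000 per well, rested 6 h at 37 C/5% CO2, then pin-dosed with compounds in DMSO for 18 h at 37 C; luciferase read by One-Glo luminescence after 30 min at room temperature.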

The nature of test [10]: qHTS assay to identify small molecule agonists of the estrogen related receptor signaling pathway with the pleiotropic PPARgamma coactivator (PGC) (AID 1224823). The gist of the method: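 PGC/ERR reporter cells seeded 6 h, then exposed to compounds (23 nL in DMSO) for 18 h at 37 C. One-Glo luciferase luminescence read after 30 min at room temperature.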

Where “and” joins values, the source holds several entries; their conditions need not be identical. Equal entries are not always repeated. Inconclusive results are not listed. More than one record can exist for a structure, and the calls need not agree. Calls of active or inactive are those of the source. Unless noted, the call rests on the fitted dose curve; in most records, active means well fitted curve in the direction sought with a large enough effect in the repeat runs; inconclusive means weak or mixed curves; inactive means no such curve, though single readings can be large; an effect the other way counts as inactive or inconclusive.

Chain of Luciferin 4-monooxygenase (Photinus pyralis) (P08659 whole entry, looked up): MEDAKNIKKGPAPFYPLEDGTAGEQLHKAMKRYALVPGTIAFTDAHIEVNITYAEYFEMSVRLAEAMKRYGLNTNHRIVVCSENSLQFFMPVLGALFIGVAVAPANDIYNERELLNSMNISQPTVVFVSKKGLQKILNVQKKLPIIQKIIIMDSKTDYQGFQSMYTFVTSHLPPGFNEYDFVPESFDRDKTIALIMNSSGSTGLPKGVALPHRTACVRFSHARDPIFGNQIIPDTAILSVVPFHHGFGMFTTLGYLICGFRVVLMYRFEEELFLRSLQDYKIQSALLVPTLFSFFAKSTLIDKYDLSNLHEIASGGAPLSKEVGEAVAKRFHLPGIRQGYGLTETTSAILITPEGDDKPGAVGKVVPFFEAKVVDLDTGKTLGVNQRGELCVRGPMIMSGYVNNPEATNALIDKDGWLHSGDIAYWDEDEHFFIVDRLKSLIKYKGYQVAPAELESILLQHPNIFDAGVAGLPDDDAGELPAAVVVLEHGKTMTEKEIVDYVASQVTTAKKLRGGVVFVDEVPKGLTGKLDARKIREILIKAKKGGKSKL
Chain of Nuclear receptor subfamily 1 group I member 3 (Homo sapiens) (Q14994 whole entry, looked up): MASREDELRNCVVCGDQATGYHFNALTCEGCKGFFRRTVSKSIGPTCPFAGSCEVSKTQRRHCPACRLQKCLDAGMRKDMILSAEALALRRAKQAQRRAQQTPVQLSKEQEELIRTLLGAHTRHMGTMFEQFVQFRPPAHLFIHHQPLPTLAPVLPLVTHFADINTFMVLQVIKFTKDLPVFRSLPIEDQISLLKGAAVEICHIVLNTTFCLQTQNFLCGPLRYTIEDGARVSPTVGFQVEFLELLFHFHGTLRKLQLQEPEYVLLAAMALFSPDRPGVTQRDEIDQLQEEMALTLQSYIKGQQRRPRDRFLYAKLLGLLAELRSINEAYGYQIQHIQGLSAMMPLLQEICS

Consider `COc1ccc(C(=O)c2ccccc2)c(O)c1`, for which the Potency entry in [1], in test [3], in test [4], in test [5] and in test [7] was “inactive” throughout. For the same molecule, the Potency was 31.2 µM (active) and 35.6 µM (active) and 30.9 µM (active) in test [2]; 47.8 µM (active) and 48.6 µM (active) in test [6].

Consider `CC(=O)OC/C=C(C)/C=C/C=C(C)/C=C/C1=C(C)CCCC1(C)C`, for which the Potency entry in [1], in [2], in test [3], in [4], in test [5] and in test [6] was “inactive” each time. In addition, the Potency result in test [7] was “inactive”.

Turning to `C=CCOC(=O)CC(C)C`, the Potency entry in test [1], in test [2], in test [3], in test [4], in test [5] and in test [6] was “inactive” in each case. In addition, the Potency entry in [7], in test [8] and in [9] was “inactive” throughout.

Regarding `COc1cc(C=O)ccc1O`, the Potency entry in [1], in test [2], in test [3], in [4], in [5] and in [6] was “inactive” each time. Besides, the Potency entry in test [7] was “inactive”.

As to `CC(=O)CCC(C)C`, the Potency entry in test [1], in [2], in [3], in test [4], in test [5] and in test [6] was “inactive” in each case. Besides, the Potency entry in test [7] was “inactive”.

With `NC(=O)N/N=C/c1ccc([N+](=O)[O-])o1`, the molecule was classed as inactive in test [10]. Also, the Potency entry was “inactive and 27.3 µM (active)” in test [1]; 24.3 µM (active) and inactive in test [8]. Also, the Potency result in [2], in test [5], in test [6], in test [7] and in test [9] was “inactive” each time.

On to `CC1=C(/C=C/C(C)=C/C=C/C(C)=C/C(=O)O)C(C)(C)CCC1`, for which the Potency entry in test [1], in test [3], in test [4], in test [5] and in test [7] was “inactive” each time. The Potency in test [2] was 39.9 µM (active) and 27.5 µM (active); in [6], 27.3 µM (active) and 24.3 µM (active) and 10.6 µM (active).

`CC(O)COc1ccccc1` (stereo unspecified): the Potency result in test [1], in test [2], in test [3], in [4], in [5] and in [6] was “inactive” in each case. For the same molecule, the Potency entry in test [7] is “inactive”.

For `c1ccc2[nH]c(-c3cscn3)nc2c1`, the Potency entry in test [1], in test [3], in test [4], in test [5] and in test [7] was “inactive” in each case. The Potency in test [2] is 28.4 µM (active) and 35.6 µM (active) and 17.4 µM (active); in [6], 13.8 µM (active) and 6.11 µM (active) and 7.5 µM (active).

Consider `CCOC(=O)C(C)(C)Oc1ccc(Cl)cc1`, for which the molecule was classed as inactive in test [10]. The Potency result in [2], in test [3], in [4], in test [7], in test [8] and in test [9] was “inactive” each time.

Regarding `O=C(OCc1ccccc1)c1ccccc1`, the Potency result in test [1], in test [3], in test [4], in test [5], in [7] and in [8] was “inactive” each time. Further, the Potency result in [9] was “inactive”. The Potency in test [2] was 14.2 µM (active) and 11.2 µM (active) and 9.77 µM (active).

For the molecule `CCn1cc(C(=O)O)c(=O)c2ccc(C)nc21`, the Potency result in test [2], in test [3] and in test [4] was “inactive” throughout.

For `CC1=NN(c2ccccc2)C(=O)C1`, the Potency entry in test [1], in test [2], in test [3], in [4] and in test [7] was “inactive” in each case.

Turning to `NC(N)=NC(N)=NCCc1ccccc1`, the Potency entry in test [1], in test [2], in test [3], in test [4] and in test [7] was “inactive” each time.

As for `O=[N+]([O-])c1ccc(O)cc1`, the Potency in [1] is 50.4 µM (active) and 30.6 µM (active) and 54.5 µM (active); in test [3], 50.4 µM (active); in test [7], 30.6 µM (active). Further, the Potency result in test [2], in [5] and in test [6] was “inactive” each time.

Take `O=c1cc[nH]c(=O)[nH]1`: the Potency entry in test [1], in [2], in test [3], in [4], in test [5] and in [6] was “inactive” throughout. Also, the Potency entry in [7], in [8] and in [9] was “inactive” in each case.

Consider `Nc1ccc(N=Nc2ccccc2)c(N)n1`, for which the Potency was 48.8 µM (active) and 48.6 µM (active) and 21.1 µM (active) in test [1]; 8.99 µM (active) and 7.96 µM (active) and 7.76 µM (active) in test [2]; 24.5 µM (active) and 9.69 µM (active) and 5.96 µM (active) in test [6]; 38.6 µM (active) in test [7]. The Potency entry in [5] is “inactive”.

Consider `CC(=O)Oc1ccccc1C(=O)O`, for which the Potency entry in test [1], in test [2], in test [3], in test [4] and in test [7] was “inactive” in each case.

Turning to `Cn1cnc2c1c(=O)[nH]c(=O)n2C`, the Potency entry in test [1], in [2], in [3], in test [4], in test [5] and in [7] was “inactive” throughout.

With `CCCCOCCOCCOC(C)=O`, the Potency result in [1], in test [2], in test [3], in test [4], in test [5] and in test [6] was “inactive” throughout. The Potency entry in [7], in [8] and in test [9] was “inactive” throughout.

For the molecule `C[C@]12C=CC(=O)C=C1CC[C@@H]1[C@@H]2C(=O)C[C@@]2(C)[C@H]1CC[C@]2(O)C(=O)CO`, the Potency entry in test [1], in test [2], in test [3], in [4], in test [5] and in test [7] was “inactive” throughout.

For the molecule `CC(C)(C)CC(C)(C)c1ccc(O)c(-n2nc3ccccc3n2)c1`, the Potency result in [2], in test [3], in test [4], in test [5] and in test [7] was “inactive” each time. The Potency in [6] is 27.7 µM (active) and inactive.
